LYPLA2 inh – LYPLA2 inhibitors, primary screen, counter-screen for PME1 inhibitor project, biochemical, fluorescence polarization, FP-Rh probe ABPP. AID 2177, 2009. inhibition, % at 5.9 µM. 320,000 tested, 0.38% active. recombinant LYPLA2. Acyl-protein thioesterase 2 (Homo sapiens), O95372;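 active means inhibition above the screen-wide mean plus 3 SD, limit set per campaign, cut at about 26% in these data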;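 further: 0% = LYPLA2 with DMSO and 100% = wells lacking LYPLA2 enzyme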
LYPLA1 inh – LYPLA1 inhibitors, primary screen, counter-screen for PME1 inhibitor project, biochemical, fluorescence polarization, FP-Rh probe ABPP | AID 2174, 2009 | inhibition, % at 5.9 µM | Acyl-protein thioesterase 1 (Homo sapiens), O75608 | recombinant LYPLA1 | 320,000 tested, 0.16% active;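 active means inhibition above the mean of all tested compounds plus 3 SD, set per campaign, cut at about 14% in these data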;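 further: inhibitors block serine hydrolase probe labeling of LYPLA1 so polarization falls; 0% = enzyme with DMSO and 100% = wells lacking LYPLA1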
Hck-Nef inh – inhibitors of Nef-activated human Hck kinase, primary screen, biochemical, Z-Lyte FRET, 384-well, Hck-YEEI; 220,000 tested, 0.68% active; inhibition, % at 20 µM; Recombinant Hck-YEEI plus Nef, Z-Lyte FRET kinase assay;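 active means Hck-Nef kinase inhibition above about 50%, limit read from the data; inactive means inhibition below that limit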;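 further: 0% = DMSO with Hck plus Nef and 100% = Hck alone without Nef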
Target sequence (P08631 whole entry, looked up): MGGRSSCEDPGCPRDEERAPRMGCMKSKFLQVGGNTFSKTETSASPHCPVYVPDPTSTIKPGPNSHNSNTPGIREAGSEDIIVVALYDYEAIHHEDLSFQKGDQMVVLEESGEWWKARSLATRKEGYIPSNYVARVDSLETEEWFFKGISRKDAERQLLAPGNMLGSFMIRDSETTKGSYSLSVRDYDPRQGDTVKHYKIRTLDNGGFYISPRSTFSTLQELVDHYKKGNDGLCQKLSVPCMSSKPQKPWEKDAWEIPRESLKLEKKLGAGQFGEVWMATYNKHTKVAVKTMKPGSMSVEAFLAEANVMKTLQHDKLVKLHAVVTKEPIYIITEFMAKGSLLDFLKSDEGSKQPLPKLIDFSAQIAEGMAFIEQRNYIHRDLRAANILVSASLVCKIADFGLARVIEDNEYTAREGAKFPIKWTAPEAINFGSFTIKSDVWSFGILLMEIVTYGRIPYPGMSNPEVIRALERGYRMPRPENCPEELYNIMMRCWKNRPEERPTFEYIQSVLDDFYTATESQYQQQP
Rin1 Abl inh – inhibitors of Rin1-Abl protein binding, primary screen, biochemical, TR-FRET. Tyrosine-protein kinase ABL1 (Homo sapiens) + Ras and Rab interactor 1 (Homo sapiens), …. AID 588664, 2011. 360,000 tested, 0.4% active. inhibition, % at 7.35 µM; in the data active means inhibition above about 5%, passing the limit was not always enough
p97 inhibitor – inhibitors of human p97 ATPase, primary screen, biochemical; recombinant p97 ATPase, Kinase-Glo ATP luminescence, 3 h; inhibition, % at 8 µM; 220,000 tested, 0.42% active; Transitional endoplasmic reticulum ATPase (Homo sapiens), P55072; in the data active means inhibition above about 15%;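 further: 0% = DMSO vehicle and 100% = wells lacking enzyme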
PREPL inh – PREPL enzyme inhibitors, primary screen, biochemical, fluorescence polarization; recombinant PREPL, fluorescence polarization activity-based probe; Prolyl endopeptidase-like (Homo sapiens), Q4J6C6; 320,000 tested, 0.68% active; inhibition, % at 5.96 µM; in the data active means inhibition above about 43%;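 further: 0% = enzyme with DMSO and 100% = wells lacking enzyme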
Hck-Nef confirm – retest of Hck:Nef kinase inhibitor hits, confirmation, biochemical, Z-Lyte FRET, 384-well, p-Tyr peptide counterscreen; shares compounds with Hck-Nef inh; Recombinant Hck-YEEI:Nef, Z-Lyte FRET kinase assay; calls only at 10 µM; 1,300 tested, 28% active; AID 463188, 2010;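 active means average inhibition of at least 50%, with Z-scores no higher than 3 in both the phospho-tyrosine peptide and fluorescence counterscreens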
The depositor's hits bear a star. In the library only some 1.7% were active in any assay of this set; here they are far more common.

Screening COc1ccc(OC)c(NC(=O)Cn2cc(C#N)c3cc(Br)ccc32)c1 returned LYPLA2 inh -4, LYPLA1 inh -1, Hck-Nef inh 69*, Rin1 Abl inh -7, p97 inhibitor -2, PREPL inh -5 and Hck-Nef confirm inactive.
`Cc1ccc(NC(=O)c2ncn(CCCNCc3ccccc3)n2)cc1C` gave Rin1 Abl inh -2.
`Cc1cccc(CCNC(=O)Cc2ccc(NC3=NC4CS(=O)(=O)CC4S3)cc2)c1` (stereo not given) gave LYPLA2 inh -1, LYPLA1 inh -3, Rin1 Abl inh 6 and PREPL inh 5.
`O=c1cc(-c2ccccc2)nc2c(-c3ccccc3)c(C(F)(F)F)[nH]n12` gave LYPLA2 inh -6, LYPLA1 inh -3, Hck-Nef inh 57*, Rin1 Abl inh 0, p97 inhibitor 3, PREPL inh -1 and Hck-Nef confirm inactive.
For O=C(NCC(O)CO)c1ccc2[nH]c3ccccc3c2c1 (stereo not given) the results were LYPLA2 inh 2, LYPLA1 inh 1, Hck-Nef inh 9, Rin1 Abl inh -2, p97 inhibitor 9 and PREPL inh 2.
CC1(c2ccccc2)CC(C)(C)N2C(=O)/C(=C3\SC(=S)NC3=O)c3cccc1c32 (stereo not given) was read as LYPLA2 inh 3, LYPLA1 inh -3, Hck-Nef inh 94*, Rin1 Abl inh -2, p97 inhibitor -6, PREPL inh 1 and Hck-Nef confirm active.
CCc1sc(/C=C(/C#N)C(N)=S)cc1[N+](=O)[O-] was read as Hck-Nef inh 63*, Rin1 Abl inh 0, p97 inhibitor 12 and Hck-Nef confirm inactive.
For O=C(Oc1ccc(-c2cnc3ccccc3n2)cc1)c1cc([N+](=O)[O-])ccc1Cl the results were LYPLA2 inh 4, LYPLA1 inh 4, Hck-Nef inh 53*, Rin1 Abl inh 0, p97 inhibitor 3, PREPL inh 13 and Hck-Nef confirm active.
Screening COc1cc(NC(=S)Nc2cccc(C)n2)cc(OC)c1OC returned LYPLA2 inh 5, LYPLA1 inh 5, Hck-Nef inh 97*, Rin1 Abl inh -4, p97 inhibitor 1, PREPL inh 3 and Hck-Nef confirm inactive.
`COc1ccc(NC2CCCN(C(=O)c3ccc4[nH]c(C)c(C)c4c3)C2)cc1` (stereo not given) gave LYPLA2 inh 6, LYPLA1 inh 3, Rin1 Abl inh -2 and PREPL inh 8.
For COc1ccc(/C=C/c2nnc(NC(=O)c3ccco3)s2)cc1 the results were LYPLA2 inh 0, LYPLA1 inh -2, Hck-Nef inh 53*, Rin1 Abl inh 4, p97 inhibitor -2, PREPL inh 0 and Hck-Nef confirm inactive.
`O=C(N=Nc1c(O)[nH]c2ccc(Br)cc12)c1cc(-c2cccs2)nc2ccccc12` gave Hck-Nef inh 163*, Rin1 Abl inh -2, p97 inhibitor -3 and Hck-Nef confirm inactive.
`Cc1cc(Br)ccc1NC(=O)C1CCN(C(=O)c2ccco2)CC1` gave LYPLA2 inh 6, LYPLA1 inh 4, Rin1 Abl inh 2 and PREPL inh 7.
Screening CC1=C(C#N)C(=O)NC(=O)/C1=C\c1ccc(-c2ccc(C)cc2[N+](=O)[O-])o1 returned Hck-Nef inh 100*, Rin1 Abl inh 1, p97 inhibitor -1 and Hck-Nef confirm active.
Screening Cc1cccn2c(=O)c3cc(C(=O)NCc4ccco4)c(=N)n(CCc4ccccc4)c3nc12 returned LYPLA2 inh -2, LYPLA1 inh -4, Hck-Nef inh 42, Rin1 Abl inh -5, p97 inhibitor 9 and PREPL inh 15.
`Cc1ccc(S(=O)(=O)c2c(N)n(CCCO)c3nc4ccccc4nc23)cc1` gave LYPLA2 inh 3, LYPLA1 inh 4, Hck-Nef inh 81*, Rin1 Abl inh 4, p97 inhibitor -1 and PREPL inh -10.
For COc1cccc(NC(=O)CN(C)C(=O)Cn2c(=O)oc3ccccc32)c1 the results were LYPLA2 inh 3, LYPLA1 inh 0, Rin1 Abl inh 0 and PREPL inh 21.
Screening COc1ccc(/C=C/c2ccc3c(Br)ccc(O)c3n2)cc1 returned LYPLA2 inh -4, LYPLA1 inh -2, Rin1 Abl inh 1 and PREPL inh 15.
`CCc1cc2c(C)cc(=O)oc2cc1OC(=O)C1CCCN1C(=O)OC(C)(C)C` (stereo not given) gave LYPLA2 inh 5, LYPLA1 inh -7, Hck-Nef inh 75*, p97 inhibitor -1, PREPL inh 15 and Hck-Nef confirm inactive.
CNC(=O)c1cc(C(=O)c2ccccc2Br)c[nH]1 was read as LYPLA2 inh -2, LYPLA1 inh 1, Rin1 Abl inh -1 and PREPL inh 13.
For CCOC(=O)c1c(C)oc2c1c(C(c1ccncc1)N1CCOCC1)c(O)c1ccccc12 (stereo not given) the results were LYPLA2 inh -2, LYPLA1 inh 1, Hck-Nef inh 117*, p97 inhibitor 1, PREPL inh 9 and Hck-Nef confirm active.
Screening C[C@H]1c2cccc(O)c2C(O)=C2C(=O)[C@]3(O)C(O)=C(C(N)=O)C(=O)[C@@H](N(C)C)[C@@H]3[C@@H](O)[C@@H]21 returned LYPLA2 inh 4, LYPLA1 inh 3, Hck-Nef inh -21, Rin1 Abl inh 5 and PREPL inh 18.
Cc1c(C(=O)Oc2ccc(-c3cnc4ccccc4n3)cc2)cccc1[N+](=O)[O-] was read as LYPLA2 inh 2, LYPLA1 inh 2, Hck-Nef inh 5, Rin1 Abl inh -5, p97 inhibitor 0 and PREPL inh 18.
Screening N=c1c(C(=O)NCc2ccco2)cc2c(=O)n3ccccc3nc2n1Cc1ccccc1 returned LYPLA2 inh -2, LYPLA1 inh 3, Hck-Nef inh 8, Rin1 Abl inh -6, p97 inhibitor 3 and PREPL inh 12.
For Cc1cc(=O)oc2cc(OC(=O)c3cncc(Br)c3)ccc12 the results were LYPLA2 inh 2, LYPLA1 inh -2, Hck-Nef inh 69*, Rin1 Abl inh 0, p97 inhibitor 0 and PREPL inh -2.
`COc1ccc(OCC(=O)Nc2nc3ccc(NC(C)=O)cc3s2)cc1` gave LYPLA2 inh 5, LYPLA1 inh 6, Hck-Nef inh 51*, Rin1 Abl inh 0, p97 inhibitor 4, PREPL inh 8 and Hck-Nef confirm inactive.
`CCS(=O)c1ccccc1C(=O)OCC(=O)Nc1cccc(S(=O)(=O)N2CCCCC2)c1` (stereo not given) gave LYPLA2 inh 1, LYPLA1 inh -1, Rin1 Abl inh 2 and PREPL inh 11.

Source: PubChem (several laboratories)
